Results reported in PubChem BioAssay (NCI).
The panel holds about 79,000 compounds, 15% with a hit somewhere; the sample as a whole holds those more often. Unmarked numbers belong to inactive results. Active and inactive are the calls of the source. Cut-off read from the data, not from the text of the source: active = growth inhibition above about 70%; inactive = the rest.

Assays:
[1] = NCI Yeast Anticancer Drug Screen. Data for the rad50 strain (AID 155);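 note: 0% = growth of vehicle-only cultures of the same strain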; details: S. cerevisiae rad50 strain growth inhibition, active compounds read high
Outline: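 Inhibition values express reduced yeast growth in compound-treated cultures relative to vehicle-treated controls.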

[2] = NCI Yeast Anticancer Drug Screen. Data for the mec2-1 strain (AID 157); details: S. cerevisiae mec2-1 strain, active compounds read high
Outline: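 Using mec2-1 yeast: add compound, measure growth, express inhibition versus vehicle-treated cultures.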

[3] = NCI Yeast Anticancer Drug Screen. Data for the sgs1 mgt1 strain (AID 161);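 note: 0% = growth of cultures given vehicle only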; details: S. cerevisiae sgs1 mgt1 strain, active compounds read high
Outline: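 Compounds are added to genetically altered yeast, and growth is compared with cultures given vehicle alone to give percent inhibition.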

[4] = NCI Yeast Anticancer Drug Screen. Data for the cln2 rad14 strain (AID 165);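 note: 0% = growth equal to vehicle treated cultures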; details: S. cerevisiae cln2 rad14 strain, active compounds read high
Outline: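 Yeast strain cln2 rad14, bearing defects in cell cycle control and DNA repair, serves as the test system; values reflect growth inhibition compared with vehicle.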

[5] = NCI Yeast Anticancer Drug Screen. Data for the bub3 strain (AID 167); details: S. cerevisiae bub3 mutant strain, active compounds read high
Outline: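 Steps: expose the mutant yeast strain to compound; grow alongside vehicle-treated cultures; measure growth; express inhibition against the vehicle cultures.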

[6] = NCI Yeast Anticancer Drug Screen. Data for the mlh1 rad18 strain (AID 175); details: S. cerevisiae mlh1 rad18 strain growth inhibition, active compounds read high
Outline: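 Steps: expose repair-defective yeast to compound; measure growth; express inhibition against vehicle-treated controls.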

[7] = at 5.0 µM (retest, dose inferred, filed as 0.5)
[8] = at 50.0 µM (retest, dose inferred, filed as 5.0)

SMILES | growth inhibition [1, 7] | growth inhibition [1, 8] | growth inhibition ([1]; at 50.0 µM) | growth inhibition [2, 7] | growth inhibition [2, 8] | growth inhibition ([2]; at 50.0 µM) | growth inhibition [3, 7] | growth inhibition [3, 8] | growth inhibition ([3]; at 50.0 µM) | growth inhibition [4, 7] | growth inhibition [4, 8] | growth inhibition ([4]; at 50.0 µM) | growth inhibition [5, 7] | growth inhibition [5, 8] | growth inhibition ([5]; at 50.0 µM) | growth inhibition [6, 7] | growth inhibition [6, 8] | growth inhibition ([6]; at 50.0 µM)
O=C1C=CC(=O)N1c1cccc(F)c1 | 96% (active) | 99% (active) | 99.7% (active) | 97% (active) | 100% (active) | 99.8% (active) | 93% (active) | 99% (active) | 99.7% (active) | 82% (active) | 99% (active) | 98.8% (active) | 98% (active) | 100% (active) | 99.6% (active) | 88% (active) | 100% (active) | 99.4% (active)
CCOC(=O)CCc1ccc(OC)c(OC)c1 | 1% | -2% | -9.55% | 16% | -4% | 23% | 0% | -2% | 22.9% | 3% | -8% | 38.7% | -2% | 19% | 17.4% | 2% | -1% | -5.15%
O=[N+]([O-])c1ccc2c(N=Nc3ccc4ccccc4c3O)c(O)cc(S(=O)(=O)O)c2c1 | 32% | 34% | 85.6% (active) | 13% | 17% | 55.8% | 17% | 29% | 74.7% (active) | -32% | -68% | 30.6% | -7% | 22% | 82.7% (active) | 9% | 36% | 86.5% (active)
O=Nc1c(O)ccc2ccccc12.[Fe].[Na+] | 7% | 97% (active) | 97.2% (active) | 14% | 98% (active) | 97.7% (active) | 8% | 98% (active) | 98.5% (active) | -2% | 96% (active) | 96.6% (active) | 13% | 98% (active) | 97.6% (active) | 4% | 97% (active) | 96.2% (active)
CCCCCCCCCCCCCCNCc1ccccc1 | 99% (active) | 97% (active) | 98.8% (active) | 99% (active) | 98% (active) | 98.5% (active) | 99% (active) | 97% (active) | 98.2% (active) | 99% (active) | 97% (active) | 97.5% (active) | 99% (active) | 97% (active) | 98.6% (active) | 99% (active) | 97% (active) | 97.5% (active)
CC(=O)Oc1cc2c(cc1OC(C)=O)OCC(c1ccc(C)cc1)C2 (configuration not stated) | 8% | 65% | 53.1% | 8% | 49% | 57.9% | 4% | 61% | 32.1% | 2% | 72% (active) | 64% | 8% | 87% (active) | 73.7% (active) | 0% | 64% | 75.8% (active)
CC(=O)O/C=C\COC(C)=O | 4% | 4% | 79.8% (active) | 2% | -2% | 47.8% | 3% | 2% | 42.5% | 3% | -2% | 33.5% | 6% | 1% | 86.3% (active) | 2% | 6% | 39.3%
O=C1NC(=O)/C(=C/C=C/c2ccccc2)S1 | 19% | 91% (active) | 40.9% | 13% | 73% (active) | 25.9% | 25% | 98% (active) | 47.8% | 27% | 63% | 77.4% (active) | 61% | 99% (active) | 48.1% | 26% | 94% (active) | 90.2% (active)
CC(C)CNc1cc(Cl)nc(N)n1 | -1% | 0% | 88% (active) | 4% | 1% | 92.3% (active) | 2% | -3% | 89.9% (active) | -2% | -6% | 91.3% (active) | 1% | -2% | 59% | -4% | -5% | 95.5% (active)
CSc1ncnc2ncn(C3OC(CO)C(O)C3O)c12 (configuration not stated) | -16% | -1% | 9.65% | -15% | -2% | 3.55% | -11% | 2% | 15.2% | 2% | -3% | 53% | -10% | -14% | -0.75% | -7% | -21% | 12.5%
CCCc1cc(=O)oc2c3c(c4c(c12)OC(C)(C)CC4)O[C@H](C)[C@@H](C)[C@H]3O | 8% | 94% (active) | 83.5% (active) | 17% | 97% (active) | 90.5% (active) | 14% | 96% (active) | 89.2% (active) | 18% | 95% (active) | 88.7% (active) | 23% | 96% (active) | 86.8% (active) | 10% | 95% (active) | 86.5% (active)
CSC(=S)NNC(C)c1nccc2ccccc12 (configuration not stated) | 23% | 97% (active) | 97.8% (active) | -3% | 98% (active) | 98.8% (active) | 29% | 97% (active) | 98.8% (active) | -8% | 97% (active) | 97.8% (active) | -7% | 97% (active) | 98.2% (active) | 2% | 97% (active) | 98.8% (active)
N#CC(C#N)=C(c1ccccc1)c1ccccc1 | -8% | 99% (active) | 97.4% (active) | 13% | 100% (active) | 99.5% (active) | 18% | 99% (active) | 99.4% (active) | -33% | 99% (active) | 99.5% (active) | -6% | 100% (active) | 99.3% (active) | -4% | 100% (active) | 99.4% (active)
CCOP(=O)(CCCOc1cc(Cl)c(Cl)cc1Cl)OCC | 1% | 99% (active) | 98.7% (active) | 2% | 99% (active) | 98.9% (active) | 14% | 100% (active) | 99% (active) | 7% | 99% (active) | 93.7% (active) | 6% | 99% (active) | 94.2% (active) | 2% | 99% (active) | 98.6% (active)
C[CH2][Sn]([CH2]C)([O]C(=O)c1cccc(OC)c1)[O][Sn]([CH2]C)([CH2]C)[O]C(=O)c1cccc(OC)c1 | 31% | 69% | 59.5% | 30% | 79% (active) | 39.2% | 36% | 76% (active) | 37.5% | 30% | 58% | 40.8% | 30% | 86% (active) | 37.5% | 40% | 74% (active) | 56.5%
COc1ccc(C2C3=C(CCCC3=O)Oc3cc4c(cc32)OCO4)cc1 (configuration not stated) | 2% | 68% | 98% (active) | 5% | 76% (active) | 96.7% (active) | -6% | 64% | 97.3% (active) | 22% | 67% | 96.3% (active) | -2% | 79% (active) | 95.9% (active) | 0% | 91% (active) | 98.2% (active)
O=[N+]([O-])c1ccc2c(c1)Cc1cc(O)c(I)cc1-2 | 3% | 91% (active) | 97.5% (active) | 13% | 92% (active) | 97.8% (active) | 3% | 93% (active) | 96.7% (active) | -10% | 91% (active) | 95.2% (active) | -4% | 93% (active) | 95.8% (active) | -2% | 95% (active) | 97.2% (active)
Oc1ccc2ccc3ccccc3c2c1 | 5% | 99% (active) | 99.5% (active) | 2% | 99% (active) | 99.5% (active) | 5% | 99% (active) | 99.5% (active) | -3% | 99% (active) | 99.5% (active) | -3% | 98% (active) | 99.5% (active) | 2% | 99% (active) | 99.5% (active)
O=C1CCC(=O)c2c1c(O)c1ccncc1c2O | 18% | 99% (active) | 98.1% (active) | 26% | 99% (active) | 99.3% (active) | 31% | 99% (active) | 99.2% (active) | 11% | 99% (active) | 98.5% (active) | 16% | 99% (active) | 99.2% (active) | 41% | 99% (active) | 99% (active)
